Measured values taken from PubChem BioAssay AID624331 (National Center for Advancing Translational Sciences (NCATS), 2012).
Inconclusive results are not listed. A call without a number means that no potency is given here. The source made the active and inactive calls. Calls follow the shape of the dose curve; as a rule, active = well fitted activation curve with a large enough effect; inconclusive = small, poorly fitted or top-dose-only effect; inactive = no such curve, though single readings can be large or run the other way.

Assay: qHTS assay for re-activators of p53 using a Luc reporter: Hit Validation with no p53 Expressed
Conditions: p53-null cells, luciferase reporter counter-screen; series mostly up to 46.1 µM
Outline: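 Without p53 expression, cells (1000/well, Opti-MEM + 10% FBS) were exposed 24 h at 37 deg C to compounds in a 1:5 series from 10 mM stock (top 46.1 µM in well). Luminescent signal read 10 min after Amplite addition; actives flag unspecific activation.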
Potency is read from the fitted curve at half-maximal effect.

| SMILES | Potency |
| --- | --- |
| CCCCC(=O)N1CCCC(C)C1 (centres undefined) | inactive |
| N#C/C(Cn1c[n+](NC(=O)Nc2ccccc2)cn1)=N/O | inactive |
| C/C(CC(C)C)=N\NC(=O)Nc1ccccc1 | inactive |
| O=C(NC1CC1)c1cccc(NC(=O)c2cn3ccccc3n2)c1 | inactive |
| COc1cc(/C=C/C(=O)N2C(=O)c3cccc(N)c3C2=O)cc(OC)c1OC | inactive |
| Cc1ccc(-c2noc(CN3CCC(C(N)=O)CC3)n2)cc1 | inactive |
| Cc1ccc(C)c(N2CCN(C(=O)CCc3nc(-c4ccccc4C(F)(F)F)no3)CC2)c1 | inactive |
| Cc1ccc(-c2nc3ccccc3o2)cc1NC(=O)c1ccc2c(c1)OCO2 | inactive |
| CN(C)c1ccc(CNC2CC(C)(C)NC(C)(C)C2)cc1 | inactive |
| Cc1ccc(/C=N/NC(=O)c2cccs2)s1 | inactive |
| O=C(Nc1ccc(CN2CCOCC2)cc1)c1cc2ccccn2n1 | inactive |
| O=C(COC(=O)c1ccc(-c2nnc(-c3ccccc3)o2)cc1)c1ccccc1 | 146 nM (active) |
| COc1cc(NC(=O)CSCc2ccc(Cl)cc2)c(C(=O)O)cc1OC | inactive |
| Clc1ccc(C2=NNC(=NCC3CCCO3)SC2)cc1 (centres undefined) | inactive |
| Cc1cc(C(=O)N/N=C/c2cccn2C)n[nH]1 | inactive |
| Cc1cccc(NC(=O)Nc2ccc(C)cc2Br)c1 | inactive |
| O=C(O)CCCC(=O)NCCc1ccncc1 | inactive |
| O=C(NCCN1CCCCC1)Nc1cccc(C(F)(F)F)c1 | inactive |
| Cc1ccc(C)c(/C=C/C(=O)c2ccccc(=O)c2O)c1 | inactive |
| CC1(C)CC(=O)CC(=O)/C1=N\Nc1c(Cl)cc(Cl)cc1Cl | inactive |

| SMILES | Potency |
| --- | --- |
| Cc1cc(/C=N/Nc2ncnc(N)c2[N+](=O)[O-])c(C)n1-c1ccccc1 | inactive |
| O=c1cc(-c2ccc3c(c2)OCCO3)oc2ccc(Cl)cc12 | inactive |
| CCOc1cccc(-c2c(C(=O)N/N=C(\C)c3ccccn3)nnn2-c2nonc2N)c1 | inactive |
| Cc1ccc(NC(=O)CCN2C(=O)c3cccc([N+](=O)[O-])c3C2=O)c(Br)c1 | inactive |
| COc1ccc2c(c1)Cc1sc(NC(C)=O)nc1-2 | inactive |
| Cc1sc(NC(=O)c2ccc(Cl)s2)c(C(N)=O)c1C | inactive |
| N#Cc1cc2c(nc1SCC(=O)Nc1nccs1)CCCCC2 | inactive |
| O=C(CCS(=O)(=O)c1ccccc1)Nc1ccc(-c2nc3ccccc3s2)cc1 | inactive |
| C=CCn1c(SCC(=O)Nc2ccc(-c3nc4ccc(C)cc4s3)cc2)nnc1-c1ccccc1 | inactive |
| OCCNc1nc(NCc2ccccc2)c2ccccc2n1 | inactive |
| COc1cc(C2NC(=S)NC(O)(C(F)(F)F)C2C(=O)c2cccs2)cc(OC)c1O (centres undefined) | inactive |
| COc1ccccc1/C=C/C(=O)Nc1ccc2c(c1)CCC2 | 2910 nM (active) |
| Nc1c(C(=O)CSc2ccccn2)c(=O)[nH]c(=O)n1C1CC1 | inactive |
| O=C(Oc1ccccc1/C=C\C(=O)c1cc2ccccc2o1)c1cccc(F)c1 | inactive |
| Cc1csc(NC(=O)/C=C/c2ccco2)n1 | inactive |
| COc1ccc2oc(C(=O)Nc3nc(C)cs3)c(C)c2c1 | inactive |
| O=C(/C=C/c1cnc2ccccc2n1)NC12CC3CC(CC(C3)C1)C2 | inactive |
| N#CC1=C(N)N2C(=C(C#N)C13CCCCC3)SC1CCCCC12O (centres undefined) | inactive |
| O=[N+]([O-])c1cc(C(F)(F)F)ccc1NCCc1c[nH]c2ccccc12 | inactive |
